ELG1 DNA repair: ELG1-dependent DNA repair inhibition | 330,000 tested, 2.3% active | Potency, µM (series often up to 46.1 µM), inactives show top-dose activity change, negative = inhibition, most hits filed as inhibitors | HEK293T ELG1-luciferase reporter, luminescence, 16 h; DNA damage induced by 5-fluorouridine | AID 504467; also: nearly all actives have a fitted effect of over 55% in size
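Luminescence from the luciferase reporter, measured 30 min after ONE-Glo reagent at room temperature, was the read-out. Beforehand, 2,000 cells per well were exposed for 16 hr at 37 °C to 5-fluorouridine together with compound or vehicle.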
RORgamma inh: ROR gamma (mouse) transcription inhibition; Potency, µM (top dose mostly 53.6 µM), for inactives: at the highest dose activity change, negative = inhibition, hits mostly inhibitors; 310,000 tested, 5.4% active; Drosophila S2 Gal4-RORgamma UAS-luciferase reporter, 20 h; P51450; also: nearly all actives have a fitted effect of over 60% in size
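Compounds are pin-transferred onto Drosophila Schneider cells expressing a copper-inducible Gal4–ROR gamma transactivation domain fusion. After 1 hr, copper sulfate is added to 700 uM final; luciferase is read 20 hr later.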
DT40 TDP1 CPT: DT40-hTDP1 cell growth loss with CPT. chicken DT40 Tdp1-/-;hTDP1 cells + 20 nM CPT, ATP luminescence, 48 h. Potency, µM (series often up to 46.2 µM), inactives show at the top dose activity change, negative = growth inhibition, most hits filed as inhibitors. 420,000 tested, 12% active; also: nearly all actives have a fitted effect of over 55% in size
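Cell growth measured by CellTiter-Glo luminescence after a minimum 48 h, 37 C compound exposure with 20 nM CPT in Tdp1-knockout DT40 cells stably expressing hTDP1, seeded 400/well; qHTS titration format.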
DT40 TDP1 no CPT: qHTS for Inhibitors of human tyrosyl-DNA phosphodiesterase 1 (TDP1): qHTS in cells in absence of CPT; 420,000 tested, 15% active; Potency, µM (highest dose often 46.2 µM), without a hit: at the top dose activity change, negative = growth inhibition, hits mostly inhibitors; DT40 Tdp1-/- hTDP1 cells, no CPT, ATP luminescence, 48 h; also: nearly all actives have a fitted effect of over 55% in size
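DT40 Tdp1-/-;hTDP1 cells, no CPT (DMSO vehicle only), 400 cells/well; compounds pin-transferred; ≥48 hr, 37 °C; CellTiter-Glo 30 min RT dark, luminescence read.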
VP16 counter: inhibits Gal4-VP16 luciferase reporter, ROR gamma counter-screen; Drosophila S2 Gal4-VP16 UAS-luciferase, luminescence, 20 h; Potency, µM (titrated, usually from 53.6 µM), for the others: at the highest dose activity, negative = inhibition, usual class: inhibitors; 310,000 tested, 3.5% active;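 also: Gal4-VP16 expression switched on by copper sulfate through the metallothionein promoter; nearly all actives have a fitted effect of over 50% in size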
ALOX12 inh: blocks human arachidonate 12S-lipoxygenase; 580,000 tested, 1.1% active; Potency, µM (series often up to 108 µM), without a hit: at the top dose activity change, negative = inhibition, usual class: inhibitors; purified 12hLO, xylenol orange hydroperoxide absorbance
Target sequence (P18054 whole entry, looked up): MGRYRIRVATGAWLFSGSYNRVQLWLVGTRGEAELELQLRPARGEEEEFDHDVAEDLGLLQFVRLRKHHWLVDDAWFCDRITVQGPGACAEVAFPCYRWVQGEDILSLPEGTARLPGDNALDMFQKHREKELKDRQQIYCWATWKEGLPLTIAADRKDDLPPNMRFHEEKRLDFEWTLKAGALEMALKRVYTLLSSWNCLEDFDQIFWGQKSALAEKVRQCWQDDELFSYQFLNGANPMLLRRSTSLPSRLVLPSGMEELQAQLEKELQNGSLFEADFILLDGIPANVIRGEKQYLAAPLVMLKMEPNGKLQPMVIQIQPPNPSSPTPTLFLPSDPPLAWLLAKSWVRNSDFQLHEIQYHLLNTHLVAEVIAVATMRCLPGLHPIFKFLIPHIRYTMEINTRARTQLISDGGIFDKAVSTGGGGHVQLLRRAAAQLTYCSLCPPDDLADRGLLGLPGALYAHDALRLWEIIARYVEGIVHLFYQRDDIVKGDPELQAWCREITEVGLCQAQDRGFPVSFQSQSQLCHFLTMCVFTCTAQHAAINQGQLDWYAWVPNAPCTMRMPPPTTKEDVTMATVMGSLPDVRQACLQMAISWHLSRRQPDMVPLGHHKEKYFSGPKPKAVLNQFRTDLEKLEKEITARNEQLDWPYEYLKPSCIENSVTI
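Hydroperoxide product was detected by ferrous iron/xylenol orange as the 573 to 405 nm absorbance ratio. Arachidonic acid at 40 uM (final) was turned over for 30 min at room temperature by 150 nM human 12hLO, pH 7.0 Hepes buffer, after 15 min compound preincubation.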
* = called active by the depositor; u = inconclusive; x = not tested or not shown; [ ] = remark or other dose. Most compounds without a hit are left out; they make up all but 15% or so of the library. Calls follow the shape of the dose curve; as a rule, active = well fitted curve in the direction sought with a large enough effect; inconclusive = small, poorly fitted or top-dose-only effect, or another doubt; inactive = no such curve, though single readings can be large; an effect the other way counts as inactive or inconclusive. % is scaled to controls: 0 for no effect and ±100 for the full control effect; potency is read from the fitted curve at half-maximal effect.

SMILES | ELG1 DNA repair | RORgamma inh | DT40 TDP1 CPT | DT40 TDP1 no CPT | VP16 counter | ALOX12 inh
COCCn1c(SCC(=O)c2c[nH]c3ccccc23)nc2cc(C(=O)NCC(C)C)ccc2c1=O | x | x | u | -19% | x | 2%
CC(C)(C)NCCOCCOc1ccc(Cl)cc1C(C)(C)C | -4% | 6% | u | u | 1% | u
O=C(CCl)N1c2ccccc2Oc2ccc3ccccc3c21 | x | x | 5.2µM* | 1.5µM* | x | u
O=C(CSc1nnc(-c2ccccc2Cl)o1)N1CCCc2ccccc21 | x | x | u | 16µM* | x | -20%
CCc1ccc(NC(=O)CSc2c(C)cnc3c2c(=O)n(C)c(=O)n3C)cc1 | x | x | 23µM* | 23µM* | x | -3%
Cc1nc(Nc2ncc(C(=O)Nc3c(C)cccc3Cl)s2)cc(N2CCN(CCO)CC2)n1 | x | 15% | 2.1µM* | 2.4µM* | -3% | u
C=CCNc1nc(C)nc2c1CCN(C(=O)CNS(C)(=O)=O)CC2 | x | x | x | x | x | 2%
CCOc1cc(/C=C(\C#N)c2nc3ccccc3[nH]2)ccc1OC(C)C(=O)O (configuration not stated) | 13% | 13% | 6% | -7% | 0% | -29%
O=S1(=O)N=C(SCc2ccccc2)N(Cc2ccccc2)c2ccccc21 | x | x | x | x | x | -18%
Cc1cccc(NC(=O)Cn2c(=O)n(Cc3ccccc3)c(=O)c3oc4ccccc4c32)c1C | x | x | 4.6µM* | 3.3µM* | x | -9%
C=CCOC(=O)C1=C(C)NC(SCC(=O)Nc2ccc(C)c(Cl)c2)=C(C#N)C1c1ccco1 (configuration not stated) | 0% | -28%[10 µM] | u | 29µM* | -18% | u
CCn1c(CCn2c3ccccc3c3ccccc32)n[nH]c1=S | -3% | 5.6µM* | 15µM* | u | 6.3µM* | u
CCOC(=O)c1cnc2ccccc2c1N1CCC(CO)CC1 | x | x | x | x | x | -15%
COc1cnc(-c2ccccc2)nc1Oc1cccc(C)c1C | 0% | 39% | u | u | -1% | 0%
Clc1ccccc1N=C1NN=C(c2cccs2)CS1 | u | 11µM* | -4% | -2% | u | 39%
N#Cc1cccc(NC(=O)c2cc3c(s2)CCCC3)c1 | x | x | x | x | x | -14%
Cc1ccc(CNc2nc3ccccc3nc2NS(=O)(=O)c2ccccc2)cc1 | x | x | x | x | x | 10%
COc1ccccc1C(NC(=O)C1CCN(CCOc2ccccc2)CC1)c1ccccn1 (configuration not stated) | x | x | u | u | x | -2%
N#CC1=C(N)N(c2ccccc2)C(c2ccco2)C1(C#N)C#N (configuration not stated) | 1% | -15% | u | u | 3% | -9%
CCCCC(=O)O[C@]1(C(=O)CO)[C@H](C)C[C@H]2[C@@H]3CCC4=CC(=O)C=C[C@]4(C)[C@@]3(F)[C@@H](O)C[C@@]21C | x | 7.9µM* | 19µM* | 13µM* | u | x
CCN1C(=O)[C@@H]2[C@@H](c3ccc(-c4ccc(Cl)c(Cl)c4)c(OC)c3)N3CCC[C@@]3(C(=O)OC)[C@@H]2C1=O | u | x | 8.2µM* | 9.2µM* | x | -27%
Cc1ccc2c(CSc3nnc4ccccn34)cc(=O)oc2c1C | u | 1% | -19% | 5% | -6% | 8%
O=C(Nc1ccccc1)c1ccc(S(=O)(=O)NCc2cccnc2)cc1 | u | u | -50% | u | u | -22%
COc1cc(NC(=O)c2nn(-c3ccc(F)cc3)c(=O)n(C)c2=O)cc(OC)c1OC | x | x | 15µM* | 10µM* | x | u
CCOC(=O)[C@@H](CCc1ccccc1)N[C@H](C)C(=O)N1[C@H](C(=O)O)C[C@@H]2CCC[C@@H]21 | -15% | -10% | 0% | -6% | 7% | -10%
SMILES | ELG1 DNA repair | RORgamma inh | DT40 TDP1 CPT | DT40 TDP1 no CPT | VP16 counter | ALOX12 inh
O=C(c1csc2ccccc12)N1CCN(c2ccccn2)CC1 | -16% | 22% | -1% | u | 1% | u
COc1cc2c(cc1OC)C(COc1ccc(C(C)C)cc1)N(C(=O)c1ccc(S(=O)(=O)N3CCCC3)cc1)CC2 (configuration not stated) | x | x | u | 21µM* | x | -9%
COc1ccc(C(=O)Nc2ccc3oc(C)nc3c2)c(OC)c1 | x | x | x | x | x | -14%
COc1ccc([C@H]2CN(C(=O)c3nc(N)nc4c3CCCC4)C[C@@H]2N)cc1 | x | x | x | x | x | -5%
C=CCn1c(-c2csc(-c3ccccc3)n2)n[nH]c1=S | x | 4µM* | -23% | u | 0.71µM* | u
N#CC1=C(N)OC2=C(C(=O)CCC2)C1c1ccc(-c2ccccc2)cc1 (configuration not stated) | x | x | x | x | x | -63%
COc1ccc(NC(=O)c2c(NC(=O)CNCc3ccco3)sc3c2CCC3)cc1 | u | -73% | -17% | -19% | u | 70%
N#Cc1c(N)nc(SCc2ccccc2)c(C#N)c1-c1ccco1 | u | u | u | u | 7.9µM* | -61%
COCCOC1CCOC2(CCN(C(=O)Cc3cccc(OC)c3)CC2)C1 (configuration not stated) | x | x | x | x | x | 31%
COc1cnc(-c2ccccc2)nc1Oc1ccccc1C | u | 29% | u | u | -16% | u
COc1ccc(OC)c(CNC(=O)c2ccc(NC(=O)c3nsc4ccccc34)cc2)c1 | x | x | u | 18µM* | x | 3%
Cc1ccc(NC(=O)C2CCN(C(=O)c3ncn4c3COC(c3ccccc3)C4)CC2)cc1C (configuration not stated) | x | x | x | x | x | 9%
CCOC(=O)c1sc(NC(=S)NC(=O)c2ccc(OC)cc2)nc1C | u | 6.3µM* | -7% | -7% | 5µM* | -14%
CCN(CC)c1ccc(-c2nc(-c3ccncc3)no2)cc1[N+](=O)[O-] | x | x | 13µM* | 15µM* | x | -8%
Cc1cc(C)c2nc3sc(C(=O)N4CCOCC4)c(N)c3cc2c1 | u | 10µM* | 0.58µM* | 0.21µM* | u | 1%
COc1ccccc1NS(=O)(=O)c1cc(C(=O)N2CCc3sccc3C2)ccc1C | x | x | x | x | x | -14%
O=C(CCC(=O)OCc1ccc(Br)cc1)Nc1ccccc1 | 0% | 2% | 16µM* | u | -8% | 13%
COc1ccc(C(=O)Nc2oc3ccccc3c(=O)c2-c2ccc3c(c2)OCO3)cc1 | x | x | x | x | x | 11%
CCC(C)[C@H]1COCCS(=O)(=O)N1Cc1ccc(Br)cc1 (some centres not stated) | -11% | -18% | 18µM* | 16µM* | 0% | 3%
